This passage reports binding signal results from article PMC12136788.

To fix the notation:
B1: chr2:112659350:112659462:+|CDS|ENSG00000144136|unk|FALSE|unique (ssRNA)
RNA: GGGAGUUCUACAGUCCGACGAUCCUUGCCAAGGUGGGAGAUUGCAUGGGAGACUCCGGUGACAAACCCUUAAGGCGCAAUAAUAGCUAUACUUCCUAUACCAUGGCAAUAUGUGGCAUGCCUCUGGAUUCAUUCCGUGCCAAACAACAGAGGAUUGAGCAUCA
B2: chr12:49763637:49763739:+|3pUTR|ENSG00000139644|msi1_unk|total|mutant (ssRNA)
RNA: GGGAGUUCUACAGUCCGACGAUCAUGUGUAUCAAGGUACAGCAUCGCCGGGUUCCCCUAAACUUGCCCUGUUUUUGUUUUUUCCGUUUGUUAUCCCCUUACUGAGCGGCCUCUACCCGGUGGCUGUGAUUAAAUGUCCCAAGCCAACAGAGGAUUGAGCAUCA
B3: chr20:17613772:17613873:-|3pUTR|ENSG00000125844|unk|total|mutant (ssRNA)
RNA: GGGAGUUCUACAGUCCGACGAUCAGCCCCGUGGGUGUGUGGGAGGCCGGGCGCUCUGGGGUCUGUCUGUCAGUGCAAUCGUUCCGUGUUUUUUCAGUGGGGCGGGGCGGGAAGCGGGUGGGACCGGGCAGCCAGUUCUCAAAGCAACAGAGGAUUGAGCAUCA
B4: chr4:48851844:48851957:+|CDS|ENSG00000109180|unk|FALSE|unique (ssRNA)
RNA: GGGAGUUCUACAGUCCGACGAUCAUAUGACUCAAGUGUGAGUGGUCAAUCAUCUUUUGUGACAUCCCCAGCAGCAGACAACAUAGAAAUGCUUCCUCAUUAUGAGCCAAUUCCAUUCAGUUCUUCUAUGAAUGAAUCUGCUCCCAACAGAGGAUUGAGCAUCA
B5: ENSG00000107863:be:win_2201|CDS|ENSG00000107863|bound_else_gene|NA|bound_elsewhere_windowed (ssRNA)
RNA: GGGAGUUCUACAGUCCGACGAUCCUGUCAUCCUAAGGGAAAAACCUCCAUCUGGACGCCAGACACCGCAGCCUUUAAGGCAUCAGUCUUACAUCUUGGCAGUAAAUGACCAGGAGACCGGGUCAGACACUACCUGCUGGCUGCCAACAGAGGAUUGAGCAUCA
B6: chr18:55226207:55226308:-|3pUTR|ENSG00000196628|unk|FALSE|unique (ssRNA)
RNA: GGGAGUUCUACAGUCCGACGAUCAUUUUUACAGCCACACAAUUCUUGGCAUGUAUUAAGAAAAAAAAAAAUCCCUGUUCAAGUAGUUUUUCCACCUAUCAGCACUGAGUAAAUGCCAUAAAUCCAUUGAAAUGGUCUAAAUGUCAACAGAGGAUUGAGCAUCA
B7: chr16:21655520:21655610:+|3pUTR|ENSG00000197006|msi1_unk|total|mutant (ssRNA)
RNA: GGGAGUUCUACAGUCCGACGAUCUCUGUGUUCACAAUUACGUGAAGGGAGGACCCUUGGGGACCGCCAUUCUAAAUAUCAUGCCGGAAUUUAAAAAGCCAAAAUACUAAUUAUUUCUUUGCCGUGUGUAAAGGAAUGUUUUUACAACAGAGGAUUGAGCAUCA
B8: ENSG00000151612:stop:overlap|stop_codon|ENSG00000151612|stop_codon|NA|stop_codon (ssRNA)
RNA: GGGAGUUCUACAGUCCGACGAUCCAGGCCUGUUGGAGAAGGAAGCCAGCAGUGAGGGGGAUUGCAAAGUAGAGAGAGGUUGGUAGAACUGUGGACUGUGAAGAGAUCGAGAAUAGCACAGUUAACUAGGCAUUUGCCUUCGGCCAACAGAGGAUUGAGCAUCA
B9: ENSG00000136451:be:win_551|CDS|ENSG00000136451|bound_else_gene|NA|bound_elsewhere_windowed (ssRNA)
RNA: GGGAGUUCUACAGUCCGACGAUCGAGAUGUGUACCAUCUCAAUCGACACAAGCUCUCCCAUUCAGAUGAGAAACCCUUUGAGUGUCCUAUUUGUAAUCAGCGCUUCAAGAGGAAGGACCGGAUGACUUACCAUGUGAGGUCUCCAACAGAGGAUUGAGCAUCA
B10: chr6:134965076:134965177:-|3pUTR|ENSG00000112339|unk|total|mutant (ssRNA)
RNA: GGGAGUUCUACAGUCCGACGAUCAAAGGAACAAUGUGCAAUUGAUAUGUUUUCCGAUGAGAGAGAAAAAUUAAAGCUAAAAUCCGCUGCAAAGAAGUAUUAAUAAUCACCUCUGCAAAAAUUCUAAGUUGCCAACUGGCAAAGCAACAGAGGAUUGAGCAUCA
B11: chr19:811491:811550:+|3pUTR|ENSG00000011304|msi1_unk|FALSE|overlapping (ssRNA)
RNA: GGGAGUUCUACAGUCCGACGAUCUAGCAAUAUUUCCAGUUGACCAAAUAUUCUAAUCUUUUUUCAUUUAUAUGCAAAAGAAAUAGUUUUAAGUAACUUUUUAUAGCAAGAUGAUACAAUGGUAUGAGUGUAAUCUAAACUUCCCAACAGAGGAUUGAGCAUCA
B12: chr7:111727939:111728040:-|3pUTR|ENSG00000128512|unk|total|mutant (ssRNA)
RNA: GGGAGUUCUACAGUCCGACGAUCAAGUGGUAAACCGUGAUAAAGACUCCUUUUGUACCUUUUUAUGUUCACUUUUUUUUAUACCGUUUAAUCUUAAAACCAAUACGAUAUUGUCAAACGAUACAAUGUGUGACAAUGUUGUAUCAACAGAGGAUUGAGCAUCA
B13: ENSG00000070961:be:win_4701|3pUTR|ENSG00000070961|bound_else_gene|NA|bound_elsewhere_windowed (ssRNA)
RNA: GGGAGUUCUACAGUCCGACGAUCUUUUCUAAUCUUUAGAGACCUUCACACAGCAUGAGGGCUGUUGGCAUUUUGAAAAAGGUUAAUAAGUAGAAGCAUACAUGUUUUCCUUUUGUUUUUGAAACUUGUUUGUAAACAUAAAUACAACAGAGGAUUGAGCAUCA
B14: chr7:111727939:111728040:-|3pUTR|ENSG00000128512|unk|FALSE|unique (ssRNA)
RNA: B12 RNA with C34U, C35A, C83U, C84A
B15: ENSG00000070961:be:win_4601|3pUTR|ENSG00000070961|bound_else_gene|NA|bound_elsewhere_windowed (ssRNA)
RNA: GGGAGUUCUACAGUCCGACGAUCUCAGACUAUCAAACUACAAGAGAACCUUAGUCUUUUUUGUUUUUGUCUAAACAUGUUAGUUUAGUGAUGUCUUGGUGAACUGUGAGUGAACUGUAUUGAUUUUUCUAAUCUUUAGAGACCCAACAGAGGAUUGAGCAUCA
B16: ENSG00000070961:be:win_4651|3pUTR|ENSG00000070961|bound_else_gene|NA|bound_elsewhere_windowed (ssRNA)
RNA: GGGAGUUCUACAGUCCGACGAUCACAUGUUAGUUUAGUGAUGUCUUGGUGAACUGUGAGUGAACUGUAUUGAUUUUUCUAAUCUUUAGAGACCUUCACACAGCAUGAGGGCUGUUGGCAUUUUGAAAAAGGUUAAUAAGUAGACAACAGAGGAUUGAGCAUCA
B17: chr10:110135209:110135310:+|3pUTR|ENSG00000148700|msi1|total|mutant (ssRNA)
RNA: GGGAGUUCUACAGUCCGACGAUCCUCUCUAUUGGAAGAUUUUUUUAAUGUUCUACAUCAUUUAUGUUGUAUUACAAUGUAUGCCGAAACCGUAACCUGUGAACUAUGCUUUUCCAUAACUUUUUAAAAAUAUAUAUAUCUAAACAACAGAGGAUUGAGCAUCA
B18: chr18:3457781:3457936:+|CDS|ENSG00000177426|unk|total|mutant (ssRNA)
RNA: GGGAGUUCUACAGUCCGACGAUCCAACACUCCUCCCCCUACUCCACCGGACCUCAACCAGGACUUCAGUGGAUUUCAGCUUCCCGUGGAUGUUGCACUCAAACGGGCUGCAGAGAUGGAGCUUCAGGCAAAACUUACAGCUUACAACAGAGGAUUGAGCAUCA
B19: chr8:88032264:88032379:-|3pUTR|ENSG00000156103|unk|FALSE|bound_elsewhere (ssRNA)
RNA: GGGAGUUCUACAGUCCGACGAUCACUCCUUAUAAUGUUGCGUCAUUAAAGGUCAAGGGGUCAUGCUAUUAAUCUCAUUGCUAUAGACCAUUAACAUGACUGAACUUUUCCACAAAGUACUUAUGUUUACAAUGCUAUAACCCUCAACAGAGGAUUGAGCAUCA
B20: ENSG00000150457:stop:overlap|stop_codon|ENSG00000150457|stop_codon|NA|stop_codon (ssRNA)
RNA: GGGAGUUCUACAGUCCGACGAUCCAGAUUUAGAAAGCUCUGAUCUGGUGGAUCAGACUGAAGGCUGCCAGCCUGUGUACGUGUAGAUGGGGGCCAGGCACCCCCACCACUCGCUGCCUCCCAGGUCAGGGUCCCGGAGCCGGUCAACAGAGGAUUGAGCAUCA
B21: chr11:118657315:118658441:-|three_prime_utr|ENSG00000118094|control|control|control (ssRNA)
RNA: GGGAGUUCUACAGUCCGACGAUCCCUCCCAGCCUGUCCUCAGAGCGAAGUGGAGGGCAGGGUCACGACCUGGAGGUCAUGGGUAGGGGCCUAGCUCCCUCCUGGAACCUUGAAUAGGGUGGAAAUCCUGCUCUGGAGGGAAGACAACAGAGGAUUGAGCAUCA
B22: chr1:156742365:156742464:-|3pUTR|ENSG00000143321|msi1_unk|total|mutant (ssRNA)
RNA: GGGAGUUCUACAGUCCGACGAUCAUUUCUGAGGUGCACUGGGAGGCUCCCCUUCUAUUUGGGGCUUGAUGACUUUCUUUUUGCCGCUGGGGCUUUGAUGUUCCUUCCAGUGUCAUUUCUCAUCCACAUACCCUGACCUGGCCCCAACAGAGGAUUGAGCAUCA

Where a chain is given by its changes, count along the chain named. Over roughly 5,800 sequences, “enrichment r” has its median near 0.54; the highest 2% begin near 16. This excerpt belongs to a sample that is enriched for the highest values.

The experiment deals with MSI1 full-length (mouse, UniProt Q61474 1-362). The experiment is described as follows: nsRBNS (natural sequence RNA bind-n-seq); RBNS binding buffer (assumed for nsRBNS): 25 mM Tris pH 7.5, 150 mM KCl, 3 mM MgCl2, 0.01% Triton X-100, 500 ug/ml BSA, 20 U/ml SUPERase-In, 4 C; UNK is unkempt and MSI1 is Musashi-1; names of the RNAs are library labels; protein concentration not given here; high values mean tight binding.
MSI1 full-length, sequence (Q61474 whole entry): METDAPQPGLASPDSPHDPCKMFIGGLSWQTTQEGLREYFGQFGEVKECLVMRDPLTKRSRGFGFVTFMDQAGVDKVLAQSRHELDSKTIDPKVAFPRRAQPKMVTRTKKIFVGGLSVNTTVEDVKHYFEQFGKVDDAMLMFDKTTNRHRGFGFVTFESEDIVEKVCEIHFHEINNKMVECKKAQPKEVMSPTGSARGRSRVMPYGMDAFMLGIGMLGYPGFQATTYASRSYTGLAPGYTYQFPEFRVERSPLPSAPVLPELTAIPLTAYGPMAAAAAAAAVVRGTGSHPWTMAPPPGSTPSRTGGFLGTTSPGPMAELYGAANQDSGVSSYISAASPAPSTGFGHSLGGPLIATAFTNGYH
For B1, the binding signal is 0.737 enrichment R. Then B2, with 0.481 enrichment R; and B3, with 0.811 enrichment R; and B4, with 0.341 enrichment R.

Regarding B5, the binding signal turned out to be 0.283 enrichment R. B6 returned a binding signal of 0.374 enrichment R.

The molecule B7 registered a binding signal of 0.282 enrichment R. With B8 the figure was 3.25 enrichment R. Then B9, with 0.307 enrichment R; and B10, with 0.346 enrichment R. Then B11, with 0.9 enrichment R; and B12, with 3.05 enrichment R; and B13, with 0.664 enrichment R. B14 displayed a binding signal of 37.8 enrichment R. Consider B15, for which the binding signal came out at 3.69 enrichment R.

On to B16, for which the binding signal turned out to be 28.3 enrichment R. With B17 the figure was 7.3 enrichment R; with B18, 0.52 enrichment R.

Turning to B19, the binding signal amounted to 0.72 enrichment R. With B20 the figure was 0.418 enrichment R; with B21, 0.327 enrichment R. With B22 the figure was 0.353 enrichment R.
